Experimental findings from PubChem BioAssay are described below.

The nature of one test: DUSP6 inhibitors restoring Erk phosphorylation by chemical complementation, primary imaging in DUSP6-transfected HeLa (AID 609). Conditions: HeLa MKP-3 transfected, phospho-Erk imaging KS statistic; measured here: nuclear c-Myc green intensity z-score; at 10 µM; cells stimulated with TPA for 15 min.
Compound `Cc1nnc(N2CCOCC2)c2ccccc12` yielded a z-score of 0.102.

Take `CCOc1ccc2c(c1)n([O-])c1c([n+]2=O)CCCC1`: the z-score stood at 0.548.

In turn, `C[N+]1(CCNC(=O)/C=N/O)CCCCC1` gave a z-score of 0.313.

`Cc1ccc(C(=O)NCCCNCCCNC(=O)c2ccc(C)nc2)cn1` showed a z-score of -0.364.

The compound `CCCCCOc1ccccc1C(=O)NCCCC(=O)O` had a z-score of -0.837.

`CCN(CC)c1nc(C)c2c(c1C#N)CC(C)(C)OC2` showed a z-score of 0.916.

`Cn1ncc(N=Cc2ccccc2O)c1C(=O)N1CCOCC1` came in with a z-score of -0.56.

Regarding `CN1CCN(c2c3c(c(C#N)c4nc5ccccc5n24)CCCC3)CC1`, the z-score is -0.661.

`CC(C(=O)NC(=O)NCc1ccccc1)N1C(=O)c2ccccc2C1=O` (stereo not given) showed a z-score of 0.0595.

`COC(=O)c1cc(Br)c(=O)n(-c2cc(C)on2)c1`: the z-score is -1.68.

Consider `CCOC(=O)c1[nH]c2ccc(OC)cc2c1NC(=O)CCN1CCCC(C)C1` (stereo not given), for which the z-score is -0.411.

`COc1cccc(C(=O)c2sc(NC(C)C)nc2N)c1` had a z-score of 2.2.

For the compound `CCOc1ccc(-c2nc(C#N)c(N3CCN(CC)CC3)o2)cc1`, the z-score came to 0.103.

Compound `CCC(CC)n1[nH]c(=O)cc1N` showed a z-score of -1.52.

With `CC1(C)Cc2nc(NCCN3CCOCC3)c(C#N)cc2CO1`, the z-score was determined as 0.853.

For `COc1ccc2nc(/N=C(\N)NC(=O)C(C)(C)C)nc(C)c2c1`, the z-score was -0.163.

With `CC(C)CNc1nc2c(c(=O)n(C)c(=O)n2C)n1Cc1cccc(Br)c1`, the z-score was -0.339.

`COc1ccccc1C(=O)Nc1cc(Cl)ccc1O` displayed a z-score of 0.45.

On to `c1ccc(-n2ncc3c(N4CCCC4)ncnc32)cc1`, for which the z-score came to 1.25.

`NC(=O)C1CCN(CCC(=O)Nc2ccc(Br)cc2)CC1`: the z-score was -1.51.

As to `CCCCC(=O)c1c(C)cc(C)[nH]c1=O`, the z-score is 0.876.

In turn, `C/C(NC(=O)c1cccs1)=C1\C(=O)C[C@@H]2[C@H]1C2(C)C` registered a z-score of -0.0395.

The compound `CC1CCN(c2[nH]c(=S)c(C#N)c3c2CCCC3)CC1` showed a z-score of -0.606.

`CCC(=O)Nc1ccc(-c2nnc(SCC(=O)NCC3CCCO3)n2C)cc1` (stereo not given): the z-score amounted to 1.6.

For the compound `Cc1nnc(N2CCCCC2)c2ccccc12`, the z-score was found to be 0.768.

`Cc1cccc(-n2ncc3c(NCCN4CCOCC4)ncnc32)c1` returned a z-score of 1.25.

`N#CCCN(C(=O)c1ccco1)c1ccccc1` gave a z-score of -1.06.

In turn, `N#Cc1c(N)nc(SCC(=O)NCc2ccc3c(c2)OCO3)c(C#N)c1-c1cccs1` showed a z-score of 1.31.

On to `CCC1CC2(C)NC(=O)c3c(sc4c3CC(C)(C)OC4)N2C1=O` (stereo not given), for which the z-score is 0.00352.

`C=CCN=C(C)C1=C(O)CCC1=O` gave a z-score of 0.913.

`Cc1ccc(-n2ncc3c(NCc4cccnc4)ncnc32)c(C)c1` yielded a z-score of 0.459.

Consider `Clc1ccc(COc2ccccn2)c(Cl)c1`, for which the z-score is -1.08.

For `Cc1cc(=O)oc(C)c1C(=O)Nc1ccc2nsnc2c1`, the z-score turned out to be 0.546.

`O=C(C1CCCCC1)N1CCCn2c1nc1ccccc12` registered a z-score of 0.0435.

In turn, `CCc1nc(NCC2CCCO2)c(C#N)c2c1COC(C)(C)C2` (stereo not given) yielded a z-score of -0.0587.

For `CCc1nc(N2CCOCC2)c(C#N)c2c1CCCC2`, the z-score was 0.691.

The compound `CCc1cc(=O)oc2cc(C)c(CN3CCCC(C)C3)c(O)c12` (stereo not given) had a z-score of 0.423.

Compound `C=CCN=C(NC#N)SCCc1ccccc1` registered a z-score of 1.91.

The compound `CCN(CC)CCN1C(=O)c2ccccc2NC1c1cc(OC)c(OC)c(OC)c1` (stereo not given) returned a z-score of -1.27.

`COc1ccc(C2C(C#N)=C(N)Oc3cc(C)n(CCN4CCOCC4)c(=O)c32)cc1OC` (stereo not given) had a z-score of 0.613.

The test is the same for the next values; noted with them: HeLa MKP-3 transfected, phospho-Erk imaging KS statistic; measured here: nuclear pErk red intensity z-score; at 10 µM; stronger effect = higher value; cells stimulated with TPA for 15 min.
With `Cc1nnc(N2CCOCC2)c2ccccc12`, the z-score is -1.27.

In the case of `CCOc1ccc2c(c1)n([O-])c1c([n+]2=O)CCCC1`, the z-score was -1.91.

In turn, `C[N+]1(CCNC(=O)/C=N/O)CCCCC1` registered a z-score of 0.488.

In the case of `Cc1ccc(C(=O)NCCCNCCCNC(=O)c2ccc(C)nc2)cn1`, the z-score was -0.725.

Turning to `CCCCCOc1ccccc1C(=O)NCCCC(=O)O`, the z-score was 0.123.

As to `CCN(CC)c1nc(C)c2c(c1C#N)CC(C)(C)OC2`, the z-score is -0.636.

Regarding `Cn1ncc(N=Cc2ccccc2O)c1C(=O)N1CCOCC1`, the z-score was 0.451.

Consider `CN1CCN(c2c3c(c(C#N)c4nc5ccccc5n24)CCCC3)CC1`, for which the z-score is -1.13.

Consider `CC(C(=O)NC(=O)NCc1ccccc1)N1C(=O)c2ccccc2C1=O` (stereo not given), for which the z-score is -0.687.

In turn, `COC(=O)c1cc(Br)c(=O)n(-c2cc(C)on2)c1` came in with a z-score of 0.836.

Consider `CCOC(=O)c1[nH]c2ccc(OC)cc2c1NC(=O)CCN1CCCC(C)C1` (stereo not given), for which the z-score was -1.15.

In the case of `COc1cccc(C(=O)c2sc(NC(C)C)nc2N)c1`, the z-score was 0.884.

Take `CCOc1ccc(-c2nc(C#N)c(N3CCN(CC)CC3)o2)cc1`: the z-score was 0.968.

Consider `CCC(CC)n1[nH]c(=O)cc1N`, for which the z-score is -0.418.

`CC1(C)Cc2nc(NCCN3CCOCC3)c(C#N)cc2CO1` gave a z-score of 0.307.

Compound `COc1ccc2nc(/N=C(\N)NC(=O)C(C)(C)C)nc(C)c2c1` displayed a z-score of -0.285.

Regarding `CC(C)CNc1nc2c(c(=O)n(C)c(=O)n2C)n1Cc1cccc(Br)c1`, the z-score is -0.433.

The compound `COc1ccccc1C(=O)Nc1cc(Cl)ccc1O` gave a z-score of 1.34.

`c1ccc(-n2ncc3c(N4CCCC4)ncnc32)cc1` returned a z-score of -0.224.

`NC(=O)C1CCN(CCC(=O)Nc2ccc(Br)cc2)CC1`: the z-score came out at 0.0444.

Take `CCCCC(=O)c1c(C)cc(C)[nH]c1=O`: the z-score was determined as 0.0182.

For `C/C(NC(=O)c1cccs1)=C1\C(=O)C[C@@H]2[C@H]1C2(C)C`, the z-score is -0.0984.

`CC1CCN(c2[nH]c(=S)c(C#N)c3c2CCCC3)CC1` displayed a z-score of 1.46.

In turn, `CCC(=O)Nc1ccc(-c2nnc(SCC(=O)NCC3CCCO3)n2C)cc1` (stereo not given) registered a z-score of 0.412.

In the case of `Cc1nnc(N2CCCCC2)c2ccccc12`, the z-score worked out at 0.176.

Turning to `Cc1cccc(-n2ncc3c(NCCN4CCOCC4)ncnc32)c1`, the z-score was -0.89.

With `N#CCCN(C(=O)c1ccco1)c1ccccc1`, the z-score was -0.443.

For `N#Cc1c(N)nc(SCC(=O)NCc2ccc3c(c2)OCO3)c(C#N)c1-c1cccs1`, the z-score was -0.212.

`CCC1CC2(C)NC(=O)c3c(sc4c3CC(C)(C)OC4)N2C1=O` (stereo not given) yielded a z-score of -0.401.

With `C=CCN=C(C)C1=C(O)CCC1=O`, the z-score is -0.284.

Take `Cc1ccc(-n2ncc3c(NCc4cccnc4)ncnc32)c(C)c1`: the z-score was determined as 0.734.

For the compound `Clc1ccc(COc2ccccn2)c(Cl)c1`, the z-score is -1.17.

The compound `Cc1cc(=O)oc(C)c1C(=O)Nc1ccc2nsnc2c1` came in with a z-score of 0.697.

Consider `O=C(C1CCCCC1)N1CCCn2c1nc1ccccc12`, for which the z-score was -0.166.

In turn, `CCc1nc(NCC2CCCO2)c(C#N)c2c1COC(C)(C)C2` (stereo not given) came in with a z-score of 0.863.

Take `CCc1nc(N2CCOCC2)c(C#N)c2c1CCCC2`: the z-score was -0.389.

`CCc1cc(=O)oc2cc(C)c(CN3CCCC(C)C3)c(O)c12` (stereo not given) registered a z-score of -0.74.

`C=CCN=C(NC#N)SCCc1ccccc1` came in with a z-score of -0.167.

`CCN(CC)CCN1C(=O)c2ccccc2NC1c1cc(OC)c(OC)c(OC)c1` (stereo not given) gave a z-score of 1.11.

In the case of `COc1ccc(C2C(C#N)=C(N)Oc3cc(C)n(CCN4CCOCC4)c(=O)c32)cc1OC` (stereo not given), the z-score was -1.48.
